This is part of a sample that, as a whole, favours compounds with a hit. Of some 83,000 tested, about 20% had one in any assay.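 Method: cells in 96-well plates; compound added at one concentration; 48 h incubation; percent growth measured; values under 10 scored active.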 Values without a mark were called inactive. The source made the active and inactive calls.
What was measured:
Test in all cases: NCI-60 one-dose screen, 48 h (100 = growth as untreated, 0 = no growth, -100 = all killed)
Conditions in all cases: 10 µM
NCI-H23 lung = test system: NCI-H23 lung
NCI-H226 lung = test system: NCI-H226 lung
NCI-H322M lung = test system: NCI-H322M lung
HOP-62 NSCLC = test system: HOP-62 NSCLC
NCI-H460 lung = test system: NCI-H460 lung
NCI-H522 lung = test system: NCI-H522 lung
A549/ATCC NSCLC = test system: A549/ATCC NSCLC
786-0 renal = test system: 786-0 renal
COLO 205 colon = test system: COLO 205 colon
DU-145 prostate = test system: DU-145 prostate
K-562 leukemia = test system: K-562 leukemia
MALME-3M melanoma = test system: MALME-3M melanoma
MDA-MB-231 breast = test system: MDA-MB-231 breast
RXF 393 renal = test system: RXF 393 renal
SF-268 CNS = test system: SF-268 CNS
SF-295 CNS = test system: SF-295 CNS
SF-539 CNS = test system: SF-539 CNS
UACC-257 melanoma = test system: UACC-257 melanoma
M14 melanoma = test system: M14 melanoma
HCT-15 colon = test system: HCT-15 colon

SMILES	growth (NCI-H23 lung)	growth (NCI-H226 lung)	growth (NCI-H322M lung)	growth (HOP-62 NSCLC)	growth (NCI-H460 lung)	growth (NCI-H522 lung)	growth (A549/ATCC NSCLC)	growth (786-0 renal)	growth (COLO 205 colon)	growth (DU-145 prostate)	growth (K-562 leukemia)	growth (MALME-3M melanoma)	growth (MDA-MB-231 breast)	growth (RXF 393 renal)	growth (SF-268 CNS)	growth (SF-295 CNS)	growth (SF-539 CNS)	growth (UACC-257 melanoma)	growth (M14 melanoma)	growth (HCT-15 colon)
Cc1cc(Cc2cc(C)c(O)c(C)c2)cc(C)c1O	74.1%	96.6%	68.2%	49.8%	29.1%	28.5%	36.8%	56.2%	104%	78.3%	13.2%	46.5%	59.6%	58.1%	64.1%	42.6%	37.2%	51.5%	29.9%	38.2%
c1ccc(CNc2ncnc3scc(-c4cccs4)c23)nc1	53.5%	68.1%	86.3%	65%	77.4%	60.4%	56.6%	79.6%	89.7%	92.1%	42.7%	89.5%	59.9%	73.6%	79.7%	41.2%	72.7%	46.1%	70.7%	76%
Cc1cccc2c1O/C(=C\c1ccc([N+](=O)[O-])o1)C2=O	-39.8% (active)	-57.8% (active)	37.9%	-25.6% (active)	-58.5% (active)	-77.4% (active)	-12.2% (active)	-39.5% (active)	-84.3% (active)	-62.7% (active)	-44.2% (active)	-32.4% (active)	-47.3% (active)	-80.8% (active)	-39.8% (active)	31.1%	-59.2% (active)	-65% (active)	-54.1% (active)	-55.2% (active)
COc1ccc(-c2cc(-c3cccc(NS(C)(=O)=O)c3)nc(N)c2C#N)cc1	37.7%	62.8%	44.4%	52.3%	4.64% (active)	-4.96% (active)	33.6%	42.9%	-27% (active)	5.82% (active)	14.3%	2.95% (active)	30.4%	16.3%	29.9%	0.458% (active)	5.27% (active)	79.1%	6.36% (active)	30.5%
CCOC(=O)c1ccoc1	103%	101%	85.1%	97.8%	101%	91.1%	96.9%	99.1%	101%	109%	93.8%	100%	128%	110%	108%	108%	95.6%	80.3%	106%	97%
CCOC(=O)N1C/C(=C/c2ccc(F)cc2)C(=O)/C(=C/c2ccc(F)cc2)C1	12.2%	-18.7% (active)	53.9%	-12.9% (active)	3.07% (active)	-52.4% (active)	22%	-58.7% (active)	2.88% (active)	-6.4% (active)	3.36% (active)	-36.8% (active)	-2.86% (active)	-83.4% (active)	-12% (active)	-22% (active)	3.86% (active)	-14.7% (active)	-69% (active)	-63.4% (active)
COc1ccc2c(c1)O/C(=C\c1ccc([N+](=O)[O-])o1)C2=O	-3.07% (active)	22.3%	41.5%	-12.4% (active)	-20.9% (active)	-63% (active)	-10.9% (active)	-27.3% (active)	-79.4% (active)	-11.1% (active)	2.05% (active)	-37.1% (active)	8.07% (active)	-74% (active)	-5.87% (active)	9.85% (active)	-43.2% (active)	-13.1% (active)	-15.5% (active)	2.39% (active)
CCCCC(CCCCCC(CCCC)NCc1ccc2c(c1)OCO2)NCc1ccc2c(c1)OCO2 (stereo not given)	-98.5% (active)	-77.9% (active)	-91.6% (active)	-98.9% (active)	-98.4% (active)	-91.2% (active)	-99.2% (active)	-100% (active)	-97.5% (active)	-100% (active)	-72.3% (active)	-69.3% (active)	-86% (active)	-93.3% (active)	-96.8% (active)	-79.7% (active)	-100% (active)	-86.9% (active)	-100% (active)	-88% (active)
CS(=O)(=O)Nc1ccc(Nc2c3ccccc3nc3cc(N)ccc23)cc1	20.5%	-13.9% (active)	42%	11.9%	1.01% (active)	-11.5% (active)	11%	2.37% (active)	51.9%	16.9%	22.7%	-32.7% (active)	85.8%	64.2%	13%	-23.3% (active)	2.88% (active)	0.44% (active)	7.54% (active)	73.6%
O=C1/C(=C\c2ccc(F)cc2)CN(C(=O)c2ccc([N+](=O)[O-])cc2)C/C1=C\c1ccc(F)cc1	49.3%	38.2%	76.3%	32.9%	68.4%	46.9%	52.9%	20.3%	38.8%	25.5%	1.96% (active)	40.5%	0.131% (active)	-2.85% (active)	29.2%	10.4%	58%	67%	2.02% (active)	7.31% (active)
CSc1nc(=O)n(Cc2ccc(Cl)cc2)c(=O)[nH]1	100%	108%	127%	92.1%	108%	90.7%	99.1%	101%	104%	104%	96.1%	105%	104%	115%	102%	146%	101%	102%	106%	103%
CCOC(=O)N1C/C(=C/c2ccc(Cl)cc2)C(=O)/C(=C/c2ccc(Cl)cc2)C1	72.1%	39.3%	79.2%	64.7%	77.8%	65.5%	61.1%	65.6%	45.3%	46.3%	3.7% (active)	84.9%	68.3%	47.4%	52.3%	44.2%	98%	94.2%	57.1%	34.3%
COc1cc(Cl)cc(-c2nn(-c3cccc(NC(=O)c4ccc(N5CCOCC5)c(C(F)(F)F)c4)c3)cc2-c2ccncc2)c1	79%	64.2%	89.6%	52.2%	29.3%	52.7%	45.5%	43.1%	52.7%	93.3%	4.03% (active)	57.9%	11.4%	12.4%	67.3%	2.6% (active)	52.1%	63.6%	56.7%	17.3%
c1ccc(CP(Cc2ccccc2)c2ccccc2)cc1	97.9%	105%	87.3%	99.4%	112%	83.1%	97%	93.5%	106%	113%	83.4%	82.3%	98.3%	113%	110%	82.4%	110%	95.5%	95.4%	95.1%
Nc1nc(N)c2c(ccc3nccc32)[nH]1	50%	123%	61%	74.8%	20%	37.9%	2.16% (active)	35.8%	71.4%	62.2%	16.6%	58.7%	73.5%	56.5%	46.6%	34.4%	57.9%	-9.73% (active)	28.7%	46.9%
COc1ccc(-c2nn(-c3cccc(NC(=O)c4ccc(N5CCOCC5)c(C(F)(F)F)c4)c3)cc2-c2ccncc2)cc1Cl	83.2%	83.6%	80.3%	73.7%	62.1%	41%	54.7%	37.9%	54.6%	91.8%	23.6%	48.7%	66.4%	18.7%	70.7%	9.97% (active)	41%	67.8%	65%	53.5%

From PubChem BioAssay (NCI)
